Results on 40 compounds are retold here after PubChem BioAssay AID1445 (SRMLSC, 2008).

“And” between values parts separate entries of the source, which are not always exact repeats. Equal values may be shown once. The campaign covered roughly 220,000 compounds. About 910 (0.41%) were called active.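 The calls were made as follows: active = primary inhibition above the hit cutoff, then over 50% inhibition at one or more dose response concentrations (cut at about 23% in these data, passing the limit was not always enough); inconclusive = conflicting primary data, or primary hits not chosen for dose response; inactive = low primary inhibition, or under 50% at every dose.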 Shown is part of a subset that was picked to be rich in actives. Potency and affinity values are given separately. The source holds several records for some structures; these can differ, active in one and inactive in another.

The target of the test is Aminopeptidase N (Plasmodium falciparum (isolate 3D7)) (UniProt O96935). As to the kind of experiment: malaria alanyl aminopeptidase activity blockers – biochemical, fluorogenic H-Leu-NHMec substrate, 1536-well (AID 1445).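 Also: plate controls were DMSO full reaction for no effect and no enzyme background for full effect.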 To be noted: recombinant M1AAP, H-Leu-NHMec fluorogenic kinetic assay; at 30 µM; stronger effect = higher value.
Aminopeptidase N (Plasmodium falciparum (isolate 3D7)), sequence (O96935 whole entry, looked up): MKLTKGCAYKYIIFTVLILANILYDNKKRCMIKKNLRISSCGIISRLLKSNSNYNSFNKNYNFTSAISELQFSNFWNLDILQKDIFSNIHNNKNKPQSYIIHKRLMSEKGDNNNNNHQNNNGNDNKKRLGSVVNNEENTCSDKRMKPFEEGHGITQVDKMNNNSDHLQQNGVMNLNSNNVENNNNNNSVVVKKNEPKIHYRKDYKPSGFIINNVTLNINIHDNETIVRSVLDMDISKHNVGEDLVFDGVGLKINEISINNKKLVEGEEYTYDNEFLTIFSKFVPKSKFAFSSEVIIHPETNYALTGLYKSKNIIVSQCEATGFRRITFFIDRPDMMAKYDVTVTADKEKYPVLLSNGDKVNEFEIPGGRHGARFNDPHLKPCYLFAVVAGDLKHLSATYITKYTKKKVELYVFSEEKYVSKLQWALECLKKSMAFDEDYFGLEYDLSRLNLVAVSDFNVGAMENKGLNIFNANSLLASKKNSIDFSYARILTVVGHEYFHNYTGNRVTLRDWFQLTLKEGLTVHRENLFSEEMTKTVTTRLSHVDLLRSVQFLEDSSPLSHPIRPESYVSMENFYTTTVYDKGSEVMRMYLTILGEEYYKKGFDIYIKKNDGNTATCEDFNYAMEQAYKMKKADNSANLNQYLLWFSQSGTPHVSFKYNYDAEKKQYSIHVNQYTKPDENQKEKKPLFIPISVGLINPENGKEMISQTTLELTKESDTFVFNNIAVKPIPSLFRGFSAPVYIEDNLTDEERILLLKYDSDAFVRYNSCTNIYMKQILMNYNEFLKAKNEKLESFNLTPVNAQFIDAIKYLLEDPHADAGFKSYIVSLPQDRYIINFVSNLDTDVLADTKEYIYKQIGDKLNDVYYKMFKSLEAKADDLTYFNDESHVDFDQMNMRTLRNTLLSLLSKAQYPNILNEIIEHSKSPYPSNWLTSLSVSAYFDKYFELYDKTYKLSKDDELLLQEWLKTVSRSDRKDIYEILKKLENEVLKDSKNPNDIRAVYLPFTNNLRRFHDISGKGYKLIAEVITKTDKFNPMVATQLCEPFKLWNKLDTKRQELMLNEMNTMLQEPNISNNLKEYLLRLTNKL
`COCCCn1c(N)c(C(=O)OCCOC)c2nc3ccccc3nc21`: the inhibition is 27.6% (active).
On to `Cc1sc2nc(COC(=O)Cc3ccccc3)[nH]c(=O)c2c1C`, for which the inhibition is 13.2% (inactive).
As for `CC1CN=C(Nc2ccccc2)S1` (stereo not given), the inhibition is 4.63% (inactive).
In the case of `CCC(=NCc1ccco1)c1c(O)[nH]c(=O)[nH]c1=O` it was 14.4% (inactive).
With `CC(=NCCN1CCCCC1)c1c(O)n(Cc2ccccc2)c(=O)[nH]c1=O`, the inhibition was 11.5% (inactive).
Turning to `COCC(C)OC(=O)c1c(N)n(Cc2ccco2)c2nc3ccccc3nc12` (stereo not given), the inhibition was 17.3% (inactive).
For the compound `COCCOC(=O)c1c(N)n(Cc2ccccc2)c2nc3ccccc3nc12`, the inhibition was 25% (active).
In the case of `Cc1cccc(-n2c(-c3cccs3)nc3ccccc3c2=O)c1`, the inhibition is 4.14% (inactive).
`CCOC(=O)c1c(N)n(Cc2ccc(OC)cc2)c2nc3ccccc3nc12`: the inhibition is 13.6% (inactive).
Consider `Cc1ccc(-n2c(O)c(C=Nc3ccc(S(=O)(=O)N(C)C)cc3)c(=O)[nH]c2=O)cc1`, for which the inhibition is 13.7% (inactive).
Regarding `CCC(=O)N1N=C2C3CCN(CC3)C2C1c1ccccc1` (stereo not given), the inhibition is 0.59% (inactive).
For the compound `CCCCOCCCn1c(N)c(C(=O)OCCOC)c2nc3ccccc3nc21`, the inhibition is 19.1% (inactive).
For `CCC(=NCC1CCCO1)c1c(O)n(-c2ccccc2C)c(=O)[nH]c1=O` (stereo not given), the inhibition is 6.89% (inactive).
For `CC1CN=C(Nc2ccc(F)c(Cl)c2)S1` (stereo not given), the inhibition is -0.44% (inactive).
Regarding `CCOC(=O)C(O)(c1cn(C)c2ccccc12)C(F)(F)F` (stereo not given), the inhibition is 25.5% (active).
In the case of `CC1(C)CN=C(Nc2nc3ccccc3s2)S1` it was 26.9% (active); in that of `COC(=O)c1c(N)n(Cc2ccc(OC)cc2)c2nc3ccccc3nc12`, 13.7% (inactive).
Regarding `COc1cc2c(C(=O)N3CCN(C)CC3)c(C)n(C)c2cc1Br`, the inhibition is 0.34% (inactive).
For `Cc1ccc(S(=O)(=O)N2CCCCC2)cc1NC(=O)CN1CC=C(c2ccccc2)CC1`, the inhibition is 5.04% (inactive).
In the case of `CCCCn1c(N)c(C(=O)OCCOC)c2nc3ccccc3nc21`, the inhibition was 17.7% (inactive).
In the case of `Cc1cccc(N2CCc3c2nc2ccccc2c3N)c1`, the inhibition is 25.6% (active) and 6.14% (inactive).
Regarding `C=CCNC(=O)c1c(N)n(Cc2ccco2)c2nc3ccccc3nc12`, the inhibition is 24.2% (active).
With `COC(=O)C(O)(c1cn(C)c2ccccc12)C(F)(F)F` (stereo not given), the inhibition was -1.11% (inactive).
As to `O=C1Nc2ccccc2C1Cc1nc2ccccc2c(=O)n1-c1ccccc1` (stereo not given), the inhibition is -1.31% (inactive).
As for `CC(=NCCN1CCOCC1)c1c(O)n(C2CCCCC2)c(=O)[nH]c1=O`, the inhibition was -4.11% (inactive).
As for `CC1(C)CN=C(Nc2ccccc2C(F)(F)F)S1`, the inhibition was 2.41% (inactive).
Take `CCOC(=O)c1nc2ccccc2c(=O)n1-c1cccc(C)c1`: the inhibition was 0.05% (inactive).
In the case of `CCCNC(=O)c1c(N)n(Cc2ccco2)c2nc3ccccc3nc12` it was 19.9% (inactive).
As for `CC(=O)c1cccc(NC2=NCC(C)S2)c1` (stereo not given), the inhibition was 24.8% (active).
Then `COc1ccc2c(c1)c(C(=O)O)c(C)n2C(C)C`, with 1.69% (inactive); and `CCCCn1c(O)c(C(C)=NCc2ccc3c(c2)OCO3)c(=O)[nH]c1=O`, with -11.8% (inactive).
Consider `CCOC(=O)C(O)(c1ccc(N=c2ccccn2C)cc1)C(F)(F)F` (stereo not given), for which the inhibition is 6.08% (inactive).
For the compound `CC(C)CNC(=O)c1c(N)n(Cc2ccco2)c2nc3ccccc3nc12`, the inhibition is 13% (inactive).
Consider `O=c1[nH]c(=O)n(Cc2ccco2)c(O)c1C=NC1CC1`, for which the inhibition was 2.96% (inactive).
Regarding `c1ccc(C2=NP(N3CCOCC3)(N3CCOCC3)=NC(N3CCOCC3)=N2)cc1`, the inhibition is -3.04% (inactive).
With `O=C(C1CCC(=O)N1Cc1ccccc1Cl)N1CCC2(CC1)OCCO2` (stereo not given), the inhibition was 4.98% (inactive).
For `c1ccc2sc(NC3=NCCN3)nc2c1`, the inhibition was 6.67% (inactive).
As for `CCC(=NCCc1c[nH]c2ccccc12)c1c(O)n(-c2ccc(C)cc2)c(=O)[nH]c1=O`, the inhibition was 1.85% (inactive).
`CC(C)OC(=O)c1c(N)n(Cc2ccco2)c2nc3ccccc3nc12`: the inhibition is 26.7% (active).
Turning to `CC(C)(C)OC(=O)c1c(N)n(Cc2ccco2)c2nc3ccccc3nc12`, the inhibition is 8.25% (inactive).

As usually defined, the inhibition is the change of the read-out against control, counted positive when it falls.
